Common to all, as to test: NCI-60 one-dose screen, 48 h (100 = growth as untreated, 0 = no growth, -100 = all killed)
Common to all, as to details: 10 µM unless noted

Experiment [1] has as its system SR leukemia.
Experiment [2] has as its system RPMI-8226 leukemia.
Experiment [3] deals with OVCAR-8 ovarian.
Experiment [4] deals with OVCAR-5 ovarian.
The test system of experiment [5] is OVCAR-4 ovarian.
Experiment [6] has as its system SK-OV-3 ovarian.
Experiment [7] deals with IGROV1 ovarian.
The subject of experiment [8] is OVCAR-3 ovarian.
Experiment [9] concerns HS 578T breast.
For experiment [10], the system named is NCI/ADR-RES ovarian.
The subject of experiment [11] is T-47D breast.
The test system of experiment [12] is BT-549 breast.
Experiment [13] relates to MDA-MB-435 melanoma.
Experiment [14] concerns SW-620 colon.
Experiment [15] has as its system MCF7 breast.
The subject of experiment [16] is HCT-116 colon.
Experiment [17] relates to HCC-2998 colon.
Experiment [18] deals with KM12 colon.

SMILES strings stand for the structures. Compounds without any hit were thinned out: in the full panel of roughly 83,000, 20% have a hit.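 Each cell line was grown in a 96-well plate and treated with one concentration of compound for 48 hours. Values below 10 were considered active.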 Values without a mark were called inactive. The source made the active and inactive calls.

Consider `O=Cc1nc2ccccc2[nH]1`, for which the growth in experiment [1] is 83%; in experiment [2], 96.9%; in experiment [3], 100%; in experiment [4] it was 104%; in experiment [5] it was 110%; in experiment [6], 94.2%. The growth in experiment [7] is 107%; in experiment [8] it was 111%; in [9] it was 95.4%; in [10] it was 106%; in experiment [11] it was 91.9%; in experiment [12], 101%. Besides, the growth in [13] was 107%; in experiment [14], 101%; in [15] it was 96.4%; in experiment [16] it was 88.5%; in experiment [17] it was 107%; in experiment [18] it was 99.8%.

As to `CC(C)/C=C/CC[C@](C)(O)[C@H]1CC[C@]2(C)[C@@H]1CC[C@@H]1[C@@]3(C)C/C(=C/c4cccc(C(F)(F)F)c4)C(=O)C(C)(C)[C@@H]3CC[C@]12C`, the growth in [1] was 82.6%; in experiment [2], 95.4%; in experiment [3], 87.6%; in [4], 107%; in [5], 87.2%; in [6] it was 103%. In addition, the growth is 104% in experiment [7]; 93.8% in experiment [8]; 99.7% in experiment [9]; 97.8% in experiment [10]; 73.8% in [11]; 95.9% in experiment [12]. Further, the growth is 99.3% in experiment [13]; 93.3% in [14]; 82% in [15]; 76% in experiment [16]; 104% in experiment [17]; 99.8% in experiment [18].

Consider `CN(C)c1ccc(C(=O)c2ccc(N(C)C)c(N)c2)cc1N`, for which the growth in [1] is 7.86% (active); in experiment [2] it was 60.4%; in experiment [3] it was 41.6%; in experiment [4], 75.7%; in experiment [5] it was 47%; in [6], 24.6%. In addition, the growth is 72.8% in experiment [7]; -31% (active) in [8]; 7.6% (active) in experiment [9]; -14% (active) in [10]; 21.9% in experiment [11]; 31.9% in experiment [12]. The growth in experiment [13] is -32.1% (active); in experiment [14], 10.2%; in experiment [15] it was 15%; in experiment [16], 23.6%; in [17], 86.1%; in experiment [18], 17.7%.

For the molecule `O=C(Nc1ccc(/C=C2\SC(=O)N(Cc3ccc(OC(F)(F)F)cc3)C2=O)cc1)c1ccc(Cl)c([N+](=O)[O-])c1`, the growth is -0.106% (active) in experiment [1]; -11.2% (active) in experiment [2]; 87.5% in experiment [3]; 85.5% in [4]; 31.4% in experiment [5]; 93.7% in experiment [6]. Also, the growth in [7] is 79.9%; in experiment [8], 48.2%; in [9], 72.1%; in [10], 73.6%; in [11], 4.78% (active); in experiment [12] it was 75.3%. Moreover, the growth was 99.6% in experiment [13]; 2.11% (active) in [14]; 1.61% (active) in experiment [15]; 67.5% in experiment [16]; 96.7% in [17]; 53.1% in experiment [18].

Regarding `COc1cc2c(cc1-c1c(C)noc1C)ncc1nc(C3CCCCC3)n([C@@H](C)COC(F)F)c12`, the growth in [1] is 14.5%; in experiment [2] it was 13.3%; in [3], 39.1%; in experiment [4], 76.6%; in experiment [5], 41.8%; in experiment [6], 4.85% (active). The growth was 43.8% in [7]; 35.6% in experiment [8]; 14.3% in experiment [9]; 37% in experiment [10]; 25% in experiment [11]; 52.9% in experiment [12]. Moreover, the growth is 28.2% in experiment [13]; 59.2% in experiment [14]; 12.1% in experiment [15]; 24.8% in experiment [16]; 50.5% in experiment [17]; 35.9% in experiment [18].

Regarding `CCOC(=O)N1CCN(CCCCOc2ccc(C(C)(C)CC)cc2)CC1`, the growth in [1] was 90.3%; in experiment [2] it was 84.4%; in experiment [3], 103%; in experiment [4], 106%; in experiment [5], 93.8%; in experiment [6] it was 104%. Besides, the growth is 110% in [7]; 103% in [8]; 108% in experiment [9]; 88.2% in experiment [10]; 79.7% in [11]; 82.3% in [12]. The growth in [13] was 105%; in [14] it was 101%; in [15], 103%; in experiment [16], 70.8%; in experiment [17], 107%; in [18] it was 95.6%.

Regarding `Cc1cccc(C)c1NC(=O)CSC(=S)N1CCCCC1`, the growth in experiment [1] was 101%; in experiment [2], 104%; in experiment [3], 105%; in experiment [4], 101%; in experiment [5], 106%; in [6], 110%. Also, the growth in experiment [7] is 90.7%; in experiment [8] it was 103%; in [9] it was 96.8%; in [10], 103%; in experiment [11], 85.4%; in experiment [12], 105%. For the same molecule, the growth in experiment [13] is 110%; in experiment [14] it was 103%; in [15], 97.8%; in experiment [16], 99.7%; in experiment [17], 100%; in [18] it was 97.8%.

On to `COc1ccc(-c2cc(=O)oc3ccc(Cl)cc23)cc1F`, for which the growth is 11.2% in experiment [1]; 28.1% in experiment [2]; 20.3% in experiment [3]; 54.7% in experiment [4]; 55.9% in experiment [5]; 0.514% (active) in experiment [6]. Also, the growth is 43.1% in [7]; 6.02% (active) in experiment [8]; 20.1% in experiment [9]; 6.24% (active) in experiment [10]; 50.5% in experiment [11]; 18.9% in experiment [12]. In addition, the growth in [13] was -21.1% (active); in experiment [14], 23.5%; in experiment [15], 17.4%; in experiment [16], 5.47% (active); in [17] it was 19.6%; in [18], 11.2%.

These data come from PubChem BioAssay (NCI).
